# According to PubChem BioAssay (EPA / NIEHS):
# Records with an inconclusive call do not appear. Active and inactive are the calls of the source. The calls were made as follows, unless noted: active = hit-call score of the fitted dose curve at least 0.9, where 1 is the maximum; inconclusive = response in the unintended direction; inactive = score below 0.9.
# Experiments:
# [1] = Tanguay_ZF_120hpf_SOMI_legacy: (Legacy) Oregon State University Tanguay Lab 120 Hour Post-fertilization zebrafish Assay for Somite Malformation (AID 2283647)
# Summary of the method: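 Somitogenesis defects are recorded as binary calls in whole larvae at 120 hpf after continuous static chemical exposure starting at 6 hpf in dechorionated 5D embryos. DMSO serves as negative control and baseline.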
# [2] = Tanguay_ZF_120hpf_PFIN_legacy: (Legacy) Oregon State University Tanguay Lab 120 Hour Post-fertilization zebrafish Assay for Pectoral Fin Malformation (AID 2283648);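 also: each larva judged yes or no for fin defect by brightfield with dead larvae skipped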
# Summary of the method: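 Dechorionated Tropical 5D wild-type zebrafish embryos, one per well, statically exposed from 6 to 120 hpf at 28C with 0.64% DMSO final. Pectoral fin malformation scored present/absent by brightfield at 120 hpf; not scored in dead embryos.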
# [3] = Tanguay_ZF_120hpf_CFIN_legacy: (Legacy) Oregon State University Tanguay Lab 120 Hour Post-fertilization zebrafish Assay for Caudal Fin Malformation (AID 2283649)
# Summary of the method: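 Single dechorionated 5D wild-type embryos are dosed at 6 hpf (final DMSO 0.64%) and held statically at 28C. Caudal fin malformation is recorded as present or absent at 120 hpf under brightfield, excluding dead embryos.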
# [4] = Tanguay_ZF_120hpf_PIG_legacy: (Legacy) Oregon State University Tanguay Lab 120 Hour Post-fertilization zebrafish Assay for Pigmentation Malformation (AID 2283650)
# Summary of the method: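 Dechorionated Tropical 5D wild-type embryos, one per well from 6 hpf, statically exposed at 28C in the dark until 120 hpf, 0.64% DMSO final. Pigmentation scored present/absent by brightfield microscopy; dead embryos not scored; fitted versus DMSO.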
# [5] = Tanguay_ZF_120hpf_CIRC_legacy: (Legacy) Oregon State University Tanguay Lab 120 Hour Post-fertilization zebrafish Assay for Circulatory Malformation (AID 2283651)
# Summary of the method: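 Tropical 5D wild-type embryos, dechorionated with pronase at 4 hpf, were placed singly in wells at 6 hpf and exposed statically at 28C to 120 hpf (0.64% DMSO final). Circulatory malformation was scored present/absent by brightfield microscopy.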
# [6] = Tanguay_ZF_120hpf_SWIM_legacy: (Legacy) Oregon State University Tanguay Lab 120 Hour Post-fertilization zebrafish Assay for Swim Bladder Malformation (AID 2283654);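 also: swim bladder malformation in each larva scored yes or no under brightfield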
# Summary of the method: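 Dechorionated wild-type Tropical 5D zebrafish embryos, one per well from 6 hpf, were statically exposed at 28C until 120 hpf in 0.64% DMSO. Swim bladder malformation scored as present/absent by brightfield microscopy; not scored in dead larvae.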
# [7] = Tanguay_ZF_120hpf_TRUN_legacy: (Legacy) Oregon State University Tanguay Lab 120 Hour Post-fertilization zebrafish Assay for Truncated Body (AID 2283655)
# Summary of the method: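 Single dechorionated zebrafish embryos received test chemical from 6 hpf in 0.64% DMSO, kept at 28C. At 120 hpf, brightfield inspection noted any truncated body.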
# [8] = Tanguay_ZF_120hpf_NC_legacy: (Legacy) Oregon State University Tanguay Lab 120 Hour Post-fertilization zebrafish Assay for Notochord and Tail Malformation (AID 2283656)
# Summary of the method: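 Dechorionated 5D zebrafish, 1/well from 6 hpf; static exposure to 120 hpf, 28C, sealed, dark; final DMSO 0.64% v/v. NC scored binary (present/absent); dead embryos not scored. Fit vs DMSO baseline, gain direction.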
# [9] = Tanguay_ZF_120hpf_TR_legacy: (Legacy) Oregon State University Tanguay Lab 120 Hour Post-fertilization zebrafish Assay for Touch Response (AID 2283667)
# Summary of the method: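 Tropical 5D wild-type zebrafish embryos statically exposed to 120 hpf at 28°C, sealed and dark-covered, 0.64% DMSO final; touch response scored as present/absent by brightfield microscopy at 120 hpf. Trimethyltin chloride 5 uM positive control; dead embryos not scored.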
# [10] = CCTE_Padilla_ZF_144hpf_TERATOSCORE: (Legacy) CCTE's 144 Hour Post-fertilization zebrafish Assay Teratoscore, Padilla Lab (AID 2283679; active = hit-call score of the fitted dose curve at least 0.9, where 1 is the maximum; inactive = score below 0.9;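 as to AC50: zebrafish embryos with chorions exposed by immersion from 6-8 hpf to 5 dpf with daily renewal; teratogenicity score from eye scoring of death hatching and malformations at 144 hpf; higher score means more developmental defects relative to DMSO baseline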)
# Summary of the method: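 Larvae scored by eye at 144 hpf for death, hatching and malformations after a day in clean Hanks'. Before that, daily-renewed exposure at 80 uM (0.4% DMSO, 26C) from roughly 6-8 hpf through 5 dpf, 4 embryos per chemical.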
# [11] = Tanguay_ZF_120hpf_ActivityScore_legacy: (Legacy) Oregon State University Tanguay Lab 120 Hour Post-fertilization zebrafish Assay Score for Activity (AID 2283742)
# Summary of the method: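 Dechorionated Tropical 5D embryos, one per well from 6 hpf, statically exposed to 120 hpf at 28 °C in 0.64% DMSO. Mortality and malformations scored binary by brightfield microscopy; activity score combines 18 endpoints, fitted positively versus DMSO.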
# [12] = STM_H9_OrnithineISnorm_perc: Stemina devTOX quickPredict H9 human embryonic stem cell (hESC)-based Assay for Ornithine (ORN) Metabolite Biomarker, Normalized (AID 2283712; active = hit-call score of the fitted dose curve at least 0.9, where 1 is the maximum; inactive = score below 0.9;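 also: ornithine released into spent medium during last day measured by mass spectrometry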)
# Summary of the method: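 Undifferentiated pluripotent H9 hESCs were exposed to compound for 72h, with media and compound replaced every 24h. Ornithine in final 24-h conditioned media was measured by UPLC-HRMS, normalized to 13C-labeled spike-in standard and to median 0.1% DMSO control.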
# [13] = STM_H9_CystineISnorm_perc: Stemina devTOX quickPredict H9 human embryonic stem cell (hESC)-based Assay for Cystine (CYSS) Metabolite Biomarker, Normalized (AID 2283713; active = hit-call score of the fitted dose curve at least 0.9, where 1 is the maximum; inactive = score below 0.9)
# Summary of the method: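 Undifferentiated H9 hESCs were exposed to compound for 72h, with medium and compound replaced every 24h. Final-24h conditioned medium was deproteinized and analyzed by UPLC-HRMS. Cystine EIC area was normalized to spiked C13 standard and 0.1% DMSO median.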
# [14] = STM_H9_OrnCyssISnorm_ratio: Stemina devTOX quickPredict H9 human embryonic stem cell (hESC)-based Assay for Ornithine (ORN):Cystine (CYSS) Ratio (AID 2283714)
# Summary of the method: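 Undifferentiated H9 hESCs exposed 72 h, media and compound replaced every 24 h; final 24-h conditioned media deproteinized and analysed by UPLC-HRMS against C13 spike-ins. Value is the internal-standard-normalized ORN/CYSS ratio versus 0.1% DMSO.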
# [15] = read-out: kallikrein-3 (KLK3), KLK3 (gene 354); assay: LTEA_HepaRG_KLK3: Life Technologies and Expression Analysis (LTEA) Assay for kallikrein-3 (KLK3) using HepaRG (AID 2283652; active = hit-call score of the fitted dose curve at least 0.9, where 1 is the maximum; inactive = score below 0.9); conditions: mRNA level, 48 h; actives raise or lower the signal
# Summary of the method: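 Differentiated human HepaRG cells in serum-free induction medium exposed 48 h in duplicate, eight-point half-log series from 100 uM in 0.5% DMSO. KLK3 mRNA by qRT-PCR, normalised to ACTB, GAPDH, POLR2A; bidirectional fit versus DMSO.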
# [16] = read-out: solute carrier (SLC22A6), SLC22A6 (gene 9356); assay: LTEA_HepaRG_SLC22A6: Life Technologies and Expression Analysis (LTEA) Assay for solute carrier (SLC22A6) using HepaRG (AID 2283653; active = hit-call score of the fitted dose curve at least 0.9, where 1 is the maximum; inactive = score below 0.9); conditions: mRNA level, 48 h; actives raise or lower the signal
# Summary of the method: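 Gene-expression endpoint in HepaRG hepatic cells: duplicate 8-point concentration-response, highest 100 uM, 48 h treatment in serum-free medium with 0.5% DMSO. SLC22A6 expression measured by qRT-PCR, normalised to ACTB/GAPDH/POLR2A.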
# [17] = read-out: solute carrier (SLC10A1), SLC10A1 (gene 6554); assay: LTEA_HepaRG_SLC10A1: Life Technologies and Expression Analysis (LTEA) Assay for solute carrier (SLC10A1) using HepaRG (AID 2283657; active = hit-call score of the fitted dose curve at least 0.9, where 1 is the maximum; inactive = score below 0.9); conditions: mRNA level, 48 h; actives raise or lower the signal
# Summary of the method: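 HepaRG cells (single lot) exposed 48 h in serum-free induction medium, 8-point half-log series from 100 uM top in 0.5% DMSO, duplicate. SLC10A1 mRNA by qRT-PCR normalised to ACTB, GAPDH, POLR2A; bidirectional fit versus DMSO.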
# [18] = read-out: matrix metalloproteinase-1 (MMP1), MMP1 (gene 4312); assay: LTEA_HepaRG_MMP1: Life Technologies and Expression Analysis (LTEA) Assay for matrix metalloproteinase-1 (MMP1) using HepaRG (AID 2283658; active = hit-call score of the fitted dose curve at least 0.9, where 1 is the maximum; inactive = score below 0.9); conditions: mRNA level, 48 h; actives raise or lower the signal
# Summary of the method: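 In this screen, human liver HepaRG cultures receive each chemical in duplicate for 48 h (top 100 uM, 0.5% DMSO). MMP1 expression is then quantified by TaqMan qRT-PCR with ACTB/GAPDH/POLR2A normalization.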
# [19] = tested on: Thyroperoxidase (TPO), gene 54314; assay: CCTE_Simmons_AUR_rTPO: CCTE's Amplex UltraRed Assay for Thyroperoxidase (TPO) Inhibition, Simmons Lab (AID 2283662);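 also: potency for loss of signal meaning inhibition of peroxidase activity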
# Summary of the method: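 Rat thyroid microsomal TPO + 25 uM AUR in 200 mM K phosphate; cpd 5 nM–87.5 uM [final], 8 conc, 0.5% DMSO; 300 uM H2O2 starts rxn; 37C dark 30 min; endpoint FI 544/590 nm; n=3.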
# [20] = CCTE_Simmons_CellTiterGLO_HEK293T: Viability Assessment in CCTE's Assays for Thyroperoxidase (TPO) Inhibition, Simmons Lab (AID 2283665)
# Summary of the method: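 HEK293T cells in DMEM with 1% FBS were dosed with 8 concentrations (5 nM–87.5 uM final, 0.5% DMSO) for 24 hr at 37C; ATP content was read by CellTiter-Glo luminescence, loss-of-signal versus DMSO, three biological replicates.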
structure (smiles),measurement,setting,value
CC(O)CCO (configuration not stated),outcome,[1],inactive
same,outcome,[2],inactive
same,outcome,[3],inactive
same,outcome,[4],inactive
same,outcome,[5],inactive
same,outcome,[6],inactive
same,outcome,[7],inactive
same,outcome,[8],inactive
same,outcome,[9],inactive
same,outcome,[10],inactive
same,outcome,[11],inactive
CCCSC(=O)N(CCC)CCC,outcome,[1],inactive
same,outcome,[2],inactive
same,outcome,[3],inactive
same,outcome,[4],inactive
same,outcome,[5],inactive
same,outcome,[6],inactive
same,outcome,[7],inactive
same,outcome,[8],inactive
same,outcome,[9],inactive
same,outcome,[11],inactive
CS(=O)(=O)NC(=O)c1cc(Oc2ccc(C(F)(F)F)cc2Cl)ccc1[N+](=O)[O-],outcome,[1],inactive
same,outcome,[2],inactive
same,outcome,[3],inactive
same,outcome,[4],inactive
same,outcome,[5],inactive
same,outcome,[6],inactive
same,outcome,[7],inactive
same,outcome,[8],inactive
same,outcome,[9],inactive
same,AC50,[10],0.128 µM (active)
same,outcome,[11],inactive
CNC(=O)Oc1cccc2c1OC(C)(C)C2,outcome,[1],inactive
same,outcome,[2],inactive
same,outcome,[3],inactive
same,outcome,[4],inactive
same,outcome,[5],inactive
same,outcome,[6],inactive
same,AC50,[7],12.6 µM (active)
same,outcome,[8],inactive
same,outcome,[9],inactive
same,outcome,[12],inactive
same,outcome,[13],inactive
same,outcome,[14],inactive
same,outcome,[11],inactive
CN(C)C(=O)Nc1ccc(Cl)cc1,outcome,[1],inactive
same,outcome,[2],inactive
same,outcome,[3],inactive
same,outcome,[4],inactive
same,outcome,[5],inactive
same,outcome,[15],inactive
same,outcome,[16],inactive
same,outcome,[6],inactive
same,outcome,[7],inactive
same,outcome,[8],inactive
same,outcome,[17],inactive
same,outcome,[18],inactive
same,AC50,[19],21.7 µM (active)
same,outcome,[20],inactive
same,outcome,[9],inactive
same,outcome,[12],inactive
same,outcome,[13],inactive
same,outcome,[14],inactive
same,outcome,[11],inactive
Cn1cc(-c2ccccc2)c(=O)c(-c2cccc(C(F)(F)F)c2)c1,outcome,[1],inactive
same,outcome,[2],inactive
same,outcome,[3],inactive
same,outcome,[4],inactive
same,outcome,[5],inactive
same,outcome,[6],inactive
same,outcome,[7],inactive
same,outcome,[8],inactive
same,AC50,[9],41.1 µM (active)
same,AC50,[10],57 µM (active)
same,AC50,[12],0.0803 µM (active)
same,outcome,[13],inactive
same,outcome,[14],inactive
same,outcome,[11],inactive
C1=Cc2cccc3cccc1c23,outcome,[1],inactive
same,outcome,[2],inactive
same,outcome,[3],inactive
same,outcome,[4],inactive
same,outcome,[5],inactive
same,outcome,[15],inactive
same,outcome,[16],inactive
same,outcome,[6],inactive
same,outcome,[7],inactive
same,outcome,[8],inactive
same,outcome,[17],inactive
same,outcome,[18],inactive
same,outcome,[9],inactive
same,outcome,[11],inactive
CCCCC(CC)COC(=O)c1ccc(C(=O)OCC(CC)CCCC)c(C(=O)OCC(CC)CCCC)c1 (configuration not stated),outcome,[1],inactive
same,outcome,[2],inactive
same,outcome,[3],inactive
same,outcome,[4],inactive
same,outcome,[5],inactive
same,outcome,[6],inactive
same,outcome,[7],inactive
same,outcome,[8],inactive
same,AC50,[19],12.7 µM (active)
same,outcome,[20],inactive
same,outcome,[9],inactive
same,outcome,[11],inactive
CC(C)COC(=O)c1ccccc1C(=O)OCC(C)C,AC50,[1],50.6 µM (active)
same,AC50,[2],45.5 µM (active)
same,outcome,[3],inactive
same,outcome,[4],inactive
same,outcome,[5],inactive
same,outcome,[15],inactive
same,outcome,[16],inactive
same,outcome,[6],inactive
same,outcome,[7],inactive
same,outcome,[8],inactive
same,outcome,[17],inactive
same,outcome,[18],inactive
same,outcome,[9],inactive
same,AC50,[10],2.53 µM (active)
same,AC50,[12],76.1 µM (active)
same,AC50,[13],33 µM (active)
same,AC50,[14],35.3 µM (active)
same,outcome,[11],inactive
